# Assay outcomes as filed in PubChem BioAssay.
# Hits are enriched below; roughly 9.3% of the tested compounds scored in any of these assays.
# mHtt clearance = mutant huntingtin protein clearance. HeLa Exon1htt(103Q)mCFP, aggregate imaging; zero = plate's median compound well. 47,000 compounds, 0.42% hits. inhibition, % at 1.5 µM;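 active = inhibition of aggregate fluorescence above about 70%, also judged a hit by eye on the cell image, limit read from the data, passing the limit was not always enough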;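 note: cells exposed to compound for three days before fixation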
# M1 agonist = M1 muscarinic receptor agonism; CHO-M1 cells, Fluo-4 calcium fluorescence, agonist mode; stronger effect = higher value; B-score at 10 µM; 64,000 compounds, 3% hits;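 active = fluorescence rise, raw or as B-score row- and column-corrected plate score, outside the 99.7% band of its plate's samples, either direction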
# NADH coupling = inhibition of NAD/NADH coupling enzymes, library profiling; AID 774; coupled PK/LDH NADH assays, four targets; 65,000 compounds, 0.02% hits; IC50, µM (titrated, usually from 10 µM), without a hit: at the top dose inhibition;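 active = single-dose screening hits from any of four coupled enzyme assays that gave an IC50 when retested across doses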;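 note: the DPM-DC format reads NADH fluorescence rather than 340 nm absorbance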
# Fluor 339 460 = intrinsic fluorescence of library compounds, ex339/em460 – biochemical, MLSMR library, data from DPM-DC assay, artefact control, profiling panel. fluorescence fold increase at 10 µM. AID 709. 65,000 compounds, 5.5% hits. compound autofluorescence, ex339/em460 nm, NADH buffer; stronger effect = higher value; 1 = no-compound wells, NADH background;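 active = at 10 µM, mean starting fluorescence two-fold or more over control wells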;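 note: signal is the first read of a kinetic run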
# Abs 340nm = compounds absorbing at 340 nm | 65,000 tested, under 10 active | fold change at 10 µM | compound absorbance at 340 nm, fold over control;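 active = at 10 µM dose, initial 340 nm absorbance at least 2 fold that of control wells; inactive = change under 2 fold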;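 note: initial absorbance extrapolated from kinetic A340 decline of NADH oxidation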
# M1 antagonist = blocks the rat M1 muscarinic receptor response to acetylcholine; P08482; CHO-M1 cells, Fluo-4 calcium, ACh EC80 antagonist mode; stronger effect = lower value; B-score at 10 µM; 64,000 compounds, 3.4% hits; AID 628;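 active = calcium fluorescence response, raw or row-and-column corrected B-score, differing from the plate sample mean either way at a set confidence level, mostly lower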
# Target sequence (P08482 whole entry, looked up): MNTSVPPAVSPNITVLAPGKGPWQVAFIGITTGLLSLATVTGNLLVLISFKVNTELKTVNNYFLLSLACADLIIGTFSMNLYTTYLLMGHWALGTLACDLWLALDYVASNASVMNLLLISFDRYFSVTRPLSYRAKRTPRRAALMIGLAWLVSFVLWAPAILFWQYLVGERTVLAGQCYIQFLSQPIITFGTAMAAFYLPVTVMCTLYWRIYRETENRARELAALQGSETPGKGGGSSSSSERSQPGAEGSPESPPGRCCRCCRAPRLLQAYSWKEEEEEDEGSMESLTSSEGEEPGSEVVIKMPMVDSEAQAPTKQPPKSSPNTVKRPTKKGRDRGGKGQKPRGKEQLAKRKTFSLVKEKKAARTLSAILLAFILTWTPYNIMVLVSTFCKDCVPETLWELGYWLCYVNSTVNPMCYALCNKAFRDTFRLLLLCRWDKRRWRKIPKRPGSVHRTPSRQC
# Active calls of the source: *; u = inconclusive; x = not tested or not shown.
SMILES,mHtt clearance,M1 agonist,NADH coupling,Fluor 339 460,Abs 340nm,M1 antagonist
COc1cccc2[nH]c3c(N4CCCC(C)C4)ncnc3c12 (configuration not stated),33,-0.0094,10%,3.4*,1.1,-1
Cc1cc2nc(NC3=NCN(CCN4CCOCC4)CN3)nc(C)c2cc1C,x,0.64,8%,1.2,1,-5.7*
CC(=O)Nc1ccccc1OCc1nnc(-c2cccs2)o1,3,-0.34,1%,1.1,0.99,0.25
O=C(NC1CCCCC1)c1nn2c(C(F)(F)F)cc(-c3ccco3)nc2c1Br,x,0.31,6%,1.5,1,-0.12
COCCNC(=O)CSc1nc2cc(OC)c(OC)cc2c(=O)n1Cc1ccco1,x,0.22,4%,1,1,0.23
CCn1cc(C(=O)N2CCCC2)c(=O)c2cc(S(=O)(=O)N3CCOCC3)ccc21,12,0.0042,3%,1,1,0.05
O=c1c2c3nc4ccccc4nc3n(/N=C/c3ccco3)c2ncn1CCC1=CCCCC1,x,0.67,2%,1.4,1.1,-0.85
O=C(O)COc1ccc2c3c(c(=O)oc2c1)CCC3,-44,x,x,x,x,x
O=C(Cn1cnc2ccccc21)OCC(=O)N1CCCc2ccccc21,x,-2.4*,8%,1.1,1,-0.2
O=C(Nc1ccc(-c2nc3cccnc3s2)cc1)c1ccco1,x,0.23,0%,2.1*,1.3,-0.79
Cc1cc(C)n(-c2ccc(-n3ccnc3)nn2)n1,x,0.28,1%,1.1,1,-0.91
CCOC(=O)c1cnc(SCC(=O)c2ccc(C)cc2)nc1N,-27,x,x,x,x,x
CCOC(=O)c1cnn2c(C)cc(-c3ccc(F)cc3)nc12,8,-0.83,3%,2.2*,1.1,0.81
CCn1cc(C(=O)Nc2nncs2)c(=O)c2cc(F)c(N3CCN(C(=O)c4ccco4)CC3)cc21,x,2.1,15%,2.4*,1,-0.014
CCn1c2ccccc2c2nc3ccccc3nc21,-21,-0.038,3%,2,1.1,0.013
Cc1ccc(-c2cc(C(F)(F)F)c(C#N)c(SCCC#N)n2)o1,35,0.36,5%,3.7*,1.1,0.51
O=C(c1ccccc1-c1nc(-c2ccc(Cl)cc2)no1)N1CCCC1,x,0.11,4%,1,1,-1.2
Nn1c(=O)c2ccccc2n2c(SCc3ccccc3)nnc12,80*,-0.24,8%,1.1,1.1,0.32
O=C(O)C1C2C=CC(C2)C1C(=O)NCc1ccccn1 (configuration not stated),x,0.7,6%,1.1,0.98,2.7*
Cc1oc(C(=O)O)cc1COc1ccc2c3c(c(=O)oc2c1C)CCCC3,x,1.9,11%,2.2*,1.1,0.39
C=CCn1c(NC(=O)c2ccco2)c(S(=O)(=O)c2ccccc2)c2nc3ccccc3nc21,x,-0.33,4%,3.8*,1.1,0.4
O=C(OCC(=O)N1CCCC1)c1cccs1,x,0.38,5%,0.94,1,0.47
Cc1cc(NCCN2CCOCC2)n2nc(C)c(-c3ccc(Cl)cc3)c2n1,13,-0.42,8%,2.4*,1.1,-0.22
CCOC(=O)c1cc2c(=O)n(C)c3ccccc3c2s1,x,x,21%,2.8*,1,x
O=C(CSc1nc2nc(-c3cccs3)cc(C(F)(F)F)c2c(=O)[nH]1)NCc1ccco1,-22,1.1,12%,4.9*,1.1,-0.09
SMILES,mHtt clearance,M1 agonist,NADH coupling,Fluor 339 460,Abs 340nm,M1 antagonist
CCOC(=O)N1CCN(C(=O)c2ccc3nc4ccsc4c(=O)n3c2)CC1,x,-1.1,2%,2.2*,1,-0.077
CC1=C(C(=O)Nc2cc(C)ccn2)C(c2ccc(C)cc2)C2=C(CCCC2=O)N1 (configuration not stated),2,0.94,3%,2.3*,1.1,1.1
COc1ccnc(Oc2ccc(C)cc2C)c1C#N,13,x,x,x,x,x
CSC1=C(C#N)C(C)C2=C(CC(C)(C)CC2=O)N1 (configuration not stated),-2,-0.75,7%,1.4,1.1,-0.043
CCc1nn2c(=O)cc(CSc3nc4sc5c(c4c(=O)n3C)CCCC5)nc2s1,-14,-0.91,5%,1,1,-0.37
Cn1nnc2c(NCc3ccco3)nccc21,x,0.016,1%,2.1*,1,0.32
CN(C)c1ccc(-c2nnn(CC(=O)Nc3ccccc3N3CCOCC3)n2)cc1,x,-0.33,4%,1.3,1,0.0092
CCN1CCN(C(=O)c2cn(CCOC)c(=O)c3c2c2ccccc2n3C)CC1,x,0.49,7%,2.8*,1,-0.014
FC(F)(F)C(Oc1nc(NC2CCCCC2)nc(N2CCOCC2)n1)C(F)(F)F,38,-0.75,5%,1.1,1,-0.2
CCN1CCCC1CNC(=O)c1nn(-c2ccc(C)cc2)c(=O)c2c1c1ccccc1n2C (configuration not stated),x,-0.8,8%,2.7*,1,-0.0054
O=C(NC(=O)c1cccc(OC(F)(F)C(F)F)c1)OC1CCS(=O)(=O)C1 (configuration not stated),x,22*,5%,1.1,0.95,-19*
CCOC(=O)N1CCN(c2c(NCCCN3CCCCCC3)c(=O)c2=O)CC1,50,x,x,x,x,x
O=C(NCc1ccco1)c1cnn2c(C(F)(F)F)cc(-c3cccs3)nc12,-15,0.82,8%,2.3*,1.1,-0.76
c1ccc(C2Nc3ccccc3-c3nc4ccccc4n32)cc1 (configuration not stated),31,x,x,x,x,x
Cc1ccc(-c2nc3c(=O)n(C)c4ccccc4c3o2)cc1,x,1.8,5%,4.7*,1,0.066
CN(C)S(=O)(=O)c1ccc2c(c1)c(=O)c(C(=O)N1CCOCC1)cn2C,11,0.57,5%,1,1.1,0.88
CC(=O)C(C)Oc1ccc2c3c(c(=O)oc2c1C)CCCC3 (configuration not stated),u,-0.77,10%,3.8*,1,-0.23
CC(C)c1ccc2oc(-c3ccc(N)cc3)nc2c1,37,-0.24,9%,2.1*,1.2,-0.012
CCCCc1nc(NCC2CCCO2)c(C#N)c2c1COC(C)(C)C2 (configuration not stated),-28,0.25,5%,2.4*,1,-0.16
COc1ccc(-c2noc(CCC(=O)Nc3nc4ccccc4s3)n2)cc1,x,-0.25,1%,1.1,1,0.77*
Cc1cc(=O)oc2c(C)c(OCC(=O)N(C)C)ccc12,x,-0.17,3%,3.4*,1.1,0.25
CCN1CCCC1CN(Cc1cc2cc(OC)ccc2[nH]c1=O)C(=O)NCc1ccccc1 (configuration not stated),62,0.018,8%,4.3*,1.1,0.064
COc1ccc(-c2noc(CCC(=O)Nc3cccc(C)c3)n2)cc1,-6,-0.16,6%,1.1,1,0.056
CN(C)CCN1C(=O)C(=O)/C(=C(/O)c2ccc(OCc3ccccc3)cc2)C1c1ccncc1 (configuration not stated),x,-0.65,1%,1.2,1,0.58
